Out of some 190,000 compounds screened, about 930 (0.49%) were called active.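 How the source made its calls: active means z-score of insulin promoter reporter brightness in nuclei below -3 at 5 µM, with at least 500 cells counted; inconclusive means wells with under 500 cells, flagged as toxic or sparse; inactive means the rest.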 The list shows a part of the results. Results with a measured potency or affinity are listed apart.
Test: decrease of insulin promoter-GFP reporter – imaging, high-content screening, mouse beta cells (AID 1628)
Conditions: MIN6 insulin promoter GFP reporter, at 5 µM, stronger effect = lower value

SMILES | z-score
N#C/C(=C/c1ccc(-c2cc(C(=O)O)cc(C(=O)O)c2)o1)c1nc2ccccc2s1 | 3.02 (inactive)
COc1cc(C(Nc2ccc3c(c2)OCO3)C(=O)NC2CCCCC2)cc(OC)c1OC (stereo unspecified) | -3.78 (active)
CCCS(=O)(=O)N1CCN(Cc2ccccc2C(F)(F)F)CC1 | -0.28 (inactive)
O=C1C2C3C=CC(C3)C2C(=O)N1CCC(=O)N1CCc2ccccc21 (stereo unspecified) | 0.52 (inactive)
Nc1nonc1C(=O)NCCNCc1ccccc1OCc1ccccc1F | -3.51 (active)
CCN1CCc2c(sc(NC(=O)Nc3ccc(Cl)c(Cl)c3)c2C(N)=O)C1 | 16 (inactive)
CC(Cc1cccs1)NC(=O)Nc1ccccc1 (stereo unspecified) | -4.74 (active)
CC1Cn2c(nnc2C23CC4CC(CC(C4)C2)C3)S1 (stereo unspecified) | -3.06 (active)
CCCCNC(=O)/C(C#N)=c1\s/c(=C\c2ccccc2OC(F)F)c(=O)n1CCCOC | 4.53 (inactive)
COc1ccc(NC(=S)N(CCCN2CCOCC2)C(C)c2cc3cccc(OC)c3o2)cc1 (stereo unspecified) | 2.54 (inactive)
Cc1cc(C)nc(SCC(=O)Nc2ccc(N3CCOCC3)c(Cl)c2)n1 | -11 (active)
Cc1ccc(S(=O)(=O)C(C#N)c2nc3ccccc3nc2N2CCC(C)CC2)cc1 (stereo unspecified) | 3.75 (inactive)
Cc1sc2ncn(CC(=O)NCCCC(=O)N3CCN(c4ncccn4)CC3)c(=O)c2c1C | -4.71 (active)
COc1cc(/C=C/C(=O)c2ccccc2O)cc(OC)c1OC | -0.68 (inactive)
O=[N+]([O-])c1ccc(-c2ccc(/C=N/Nc3nc(N4CCCCC4)nc(N4CCCCC4)n3)o2)cc1 | 5.14 (inactive)
CCOc1ccc(CNC(=O)CCn2c(=O)oc3ccccc32)cc1 | 3.4 (inactive)
CCn1ncc(C2=NOC(C(=O)Nc3cccc(C(C)=O)c3)C2)c1C (stereo unspecified) | -3 (active)
O=C1c2cccnc2C(=O)N1Cc1ccco1 | 2.51 (inactive)
CCOC(=O)C1=C(N2CCCCC2)c2cc3c(n2C1=O)CCCC3 | -3.42 (active)
COc1cc(C(C(=O)NC(C)(C)C)N(Cc2ccccc2)C(=O)c2cnccn2)cc(OC)c1OC (stereo unspecified) | -0.06 (inactive)
CC(/C=N/NC(=O)c1ccncc1)=C\c1ccc(C(C)C)cc1 | 3.19 (inactive)
Cc1ccccc1-n1ncc2c(SCC(=O)NCc3cccs3)ncnc21 | 3.57 (inactive)
COc1ccc(S(=O)(=O)N(CCCN2CCCC2=O)Cc2cc3c(C)ccc(C)c3[nH]c2=O)cc1 | -4.34 (active)
N#C/C(=C\c1cc([N+](=O)[O-])c(N2CCCCC2)cc1N1CCCCC1)c1nn(-c2ccccc2)c(N)c1C#N | -3.55 (active)
CC(C)C1S/C(=N/N=C/c2ccco2)NC1=O (stereo unspecified) | 3.25 (inactive)
O=c1[nH]c(CN2CCN(Cc3ccc4c(c3)OCO4)CC2)nc2sc3c(c12)CCC3 | 3.55 (inactive)

Source: PubChem BioAssay AID1628 (Sanford-Burnham Center for Chemical Genomics, 2009)
